# Measurements: PubChem BioAssay AID1508600 (Functional Genomics Laboratory (NCATS/FGL), 2020)
# Screen size: about 53,000 sequences; about 3,700 (7%) were called active. Only a selection was taken, and actives are over-represented in it overall. Unmarked numbers belong to inactive results.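 The calls were made as follows: active = gene knockdowns whose robust z-score for IL-1 alpha signal is at least 2 or at most -2, so actives lie on both sides; inactive = the rest.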
# Assay: Components of the Cytosolic LPS Sensing Pathway: Gene Identification via Genome-wide siRNA Screen;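 also: robust z of the log signal after scaling to non-targeting control siRNA wells of the plate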
# Conditions: RAW264.7 macrophages, IL-1a HTRF, actives lie on both sides, screened at 100 nM (by protocol), cells primed 5 h with Pam3CSK4 first
# Outline: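 RAW264.7; siRNA 100 nM final, RNAiMAX, 48h 37 degrees C; Pam3CSK4 5 h; LipidA + TransIT-TKO 24 h; IL-1a HTRF; CellTiter-Glo viability; robust z vs negative-control median.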
row,Sequence,z-score
1,GGGAAGAUUGAUUUUAUCGTT against Abcb11,2.31 (active)
2,GGUAUCCAAGAAAACCUAUTT against Tnmd,0.475
3,GGAUAAUGUGAAGUUCAAGTT against Rpl38,0.493
4,GGGUGUGUUUUUAUGUGUUTT against Lcp2,2.57 (active)
5,GGAAAUGACGAGAAGAAAGTT against Mapt,-0.0597
6,CUAUCAAGGGCAGUCAACUTT against Olfr1208,-2.38 (active)
7,GCACUGUUCUCAAAGUUAATT against Ddx3x,-0.248
8,GCCAAAACAUUUCAGAGCCTT against Hemk1,-0.000768
9,GGACAAGAUAGGAGGAGACTT against Abhd16a,-0.776
10,GGAUCUCAAUGUUCACUUGTT against Bpifb2,-0.817
11,GCAACUUGUCAGAUGUUUCTT against Trpm7,3.35 (active)
12,GGAUAACCCUCAGAAGUCCTT against Was,0.664
13,CCAAUUGCUCUCCAUGAAATT against Coro1c,0.331
14,GGCGUGUCUUGAUAGAAAUTT against Tesmin,0.652
15,GUACUUUCUUGAACCAGAGTT against Cacng7,-0.486
16,GGAUUCACACAGAGGUAAATT against Zfp169,-0.215
17,GGAGCUGCUAUGUACACAUTT against Bptf,0.364
18,GCAUCUGUGCCGAUUAAAATT against Asb15,1.32
19,GCAUCAGAGAAGUGCGAGCTT against Pafah2,-0.0121
20,GGAAGUCCAACUUCUUCCATT against Ebf4,-0.153
21,GAUUCCAAGACAUUAAACATT against Fxn,0.485
22,CCCAACAUAUUUUUUAGCATT against Hmgcll1,-0.506

row,Sequence,z-score
1,GGCCAACUCUAUUUUGAAGTT against Lrp2bp,0.362
2,GGUUACUAGAAAAGUGUUGTT against Olfr1489,1.41
3,CCCAUGAUAAUGAAUUAGCTT against Olfr378,-0.537
4,CGCGCUUCUACUUUUUUUATT against Nkx2-1,0.406
5,GGGACACAGCUAAAAGCUUTT against Fam20b,0.146
6,GAUUCUCCAUUGCCCAAUGTT against Lce1i,0.0132
7,GCUCUAUGGAGACCUAAAGTT against Sdha,-0.378
8,GGGUGAAAAUGGCAUUGUUTT against Col1a2,0.56
9,CGUAUUAACGACAUAAGAGTT against Nckap1,-0.169
10,GCGACUCCCACAUACUCAGTT against Muc19,-0.215
11,CGGCCUUCAUCUGCCUUUUTT against Olfr1222,0.475
12,CCCAUCAAUAUCAUAUCCATT against Car7,-2.34 (active)
13,GGACUACUUCCCAAGAAUUTT against Gle1,0.365
14,GGUCAUGGGACAGCAAAUGTT against Tmco6,-1.67
15,GCAACGCAACAGCAUUCCUTT against Psmg1,1.34
16,GGCCUUGAAAUCGUUUUUUTT against Tceal8,0.534
17,CCAGUAAACCGAGACCAUUTT against Nsfl1c,2.02 (active)
18,GGAUUCCAAUUUUAUUCCATT against Brca1,1.57
19,GGUUUUAAUUUCAACUGUCTT against Tpp1,-0.468
20,GGAGGGCAGAUCUACGAUGTT against Aars,0.182
21,CCUUACUCAAGAUCCUGCUTT against Olfr1243,-0.23
22,GCUCUCUCUCUUCUUACUGTT against Olfr1160,-2.16 (active)

row,Sequence,z-score
1,CCAAUUUUGUCAUAGGACATT against Plbd1,-0.107
2,GGAUGACCAAGAAUGGGAATT against Dap,0.341
3,GCUGACUCCAUCCUAACAGTT against Cideb,-2.6 (active)
4,GGAGCAUCUCUCCAGAUUGTT against Igsf9,0.567
5,GGCGGUCAAGUGAGGUUCUTT against Hhex,3.62 (active)
6,GGCACUGAAGGAGAACCUGTT against Rbbp8nl,-0.336
7,GGAUUCUCACCAAAUACUUTT against Oprd1,0.305
8,GGAUAAACCCUACGUUCUATT against Slc44a4,0.658
9,GGAACUGAAUGCGGAAUUCTT against Chil1,0.261
10,CCGUGGAGUAACAAGUAUGTT against Capzb,-1.07
11,GGUGGUUUUCAGCAAGUACTT against Pde9a,-0.514
12,GGAAGAUCCGCUUCAACGUTT against Mab21l4,1.2
13,GGUCAAACAAGAAACAGUUTT against Prdm1,0.417
14,GGCUAUUUCUUUUUAUGCUTT against Ak4,0.911
15,CGUGUGGUGUUGGUAUCAGTT against Spaca1,0.853
16,GCUUGAUAGGGAACUUAAUTT against Olfr805,-1.57
17,GGACAUAUAGCUGAUUUCUTT against Ctdsp2,1.97
18,CAUUGGUAUUGCCAAGGCATT against Olfr1330,0.373
19,GCAGAAGUUCAUUUUCCUATT against Olfr145,0.969
20,GGACCUAAAGUUUCUCUCATT against Ccnc,-0.2
21,GCCUUACUACUACAACAACTT against Prpf40b,2.08 (active)
22,GCCUAUGGGUCAUUUCAAATT against Dock11,-0.968

row,Sequence,z-score
1,GGACACAGACACCAAACAATT against Kat2a,-1.71
2,CGUUUCCUGCUCAAAUCCUTT against Abhd2,-1.17
3,GGAUUCACGAGCAUAAGCUTT against 1700020D05Rik,-1.31
4,GGGUGCAUCCCAUUCUCUUTT against Pld1,-0.0755
5,GCACUUGCUUCAAGUAAUATT against Ankrd52,-0.0516
6,CGGCAGAUUGCUGCUUUGATT against Vmn2r122,2.73 (active)
7,CCAGACAUGAUACUCCGGCTT against Tssk3,2.57 (active)
8,GGAUGAGUACACUGAAAGCTT against Nvl,0.544
9,GGUGUGGAGUAUGUAUGCUTT against Aplp1,-1.11
10,GCACGAUGUACCUGAAUCUTT against Ifitm5,0.387
11,GGUGUGUGGCCAGAAAGUUTT against Sfi1,-2.83 (active)
12,CCGACAGACUCACAUACUGTT against Trex1,-0.942
13,GCCAUGCUAAUCAAGACGGTT against Gtf2ird2,-0.99
14,GGAUAUAGGUGUGAUCUAGTT against Mxra7,0.9
15,GGUGGAAGCACAGAGUUGCTT against Prdm15,2.14 (active)
16,GCAUGUUUUGGUGUAUAGUTT against Arl4a,-1.81
17,GGGUUACAAUAACUGGACATT against Ggcx,2.32 (active)
18,GGACUCUGAUCUCUAUCAGTT against Tac2,-0.357
19,GCAAAUGUCUCGGAAAGAATT against Cdk11b,-2.18 (active)
20,CCUUGCAUUACUUCUAAAUTT against Aff2,0.29
21,GGAUUCCUCUAACACAUUUTT against Keg1,2.07 (active)
22,GGAAAAAGAACACCUUUUATT against Ints6l,-0.74

row,Sequence,z-score
1,CCACAAUCAUUAACAAGCUTT against Arl6,0.389
2,GCUCAGACAAGAAUUGCUATT against Specc1,-0.612
3,GCUAACUGCACUCCGAGAUTT against Asap1,-0.266
4,GGAGAAUGAGAUCAACCUGTT against Pah,0.618
5,GGUUAAUCUUAACAACAUCTT against Tmod1,0.266
6,GGCUAUUGCUGACCUCAGATT against Pidd1,-2.73 (active)
7,CGACAACACAGUUAUUAUUTT against Pld1,0.338
8,CGUAAGUCAGUGAUGCUAUTT against Srp19,1.38
9,GCUCAAGAGUCUAACUCCCTT against Serinc4,0.558
10,GGACUUUCGUGAGAGAUUUTT against Fpr2,1.16
11,GGAAGGAAGCUAAAAAACGTT against Gnl3,2.24 (active)
12,GGCCGAGAAGAUCAAAGCATT against Mrpl12,-0.116
13,GGCAGAAAGCAAAAUGUUUTT against Gata3,-4.28 (active)
14,GGUUCCAUCUUCUCAGGACTT against Olfr395,1.01
15,GGCUUUCCUCCAGAUAAACTT against Il6st,-0.856
16,GCUGACUUCACAUUUGGCUTT against Mms19,-0.24
17,GGAAAAUAAGCUAAGGAAGTT against Peg12,-0.018
18,GGAUCGAGACAAGGCCAAATT against Fes,3.22 (active)
19,GGAUAAAGUCACCUUCAUCTT against Itgam,1.86
20,GAGCUUCUAAUUCACCCUATT against Abcc6,0.181
